The values below come from the supplement of paper PMC7411054.

What all share (settings): treatment time: 24 h
The test system of test [1] is A549-ACTB-RAB5A. Description: lowest phenotypically active concentration; higher = less potent. In short, it runs like this:
(§1)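 The reporter lines, fifteen in total and built by gene editing in A549, HepG2 and WPMY1 cells, used BFP for segmentation alongside GFP and RFP/FusionRed markers. Each was treated at 0.3, 1, 3 or 9 µM for 24 h in four wells and then imaged live, with live-cell features normalised to solvent control wells. Deviation meant ≥3 of 4 wells beyond the 95th percentile of control Euclidean distances; reproducibility meant a median replicate Pearson correlation above the 95th percentile of non-replicates. Only conditions meeting both were scored as phenotypically active.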

In test [2] the test system is A549-TUBA1B-RELA. The test is described as above. An outline of the steps: as §1
Test [3] deals with HepG2-ACTB-RAB5A. The test is described as above. In short, it runs like this: as §1
The subject of test [4] is WPMY1-GM130-SQSTM1. The test is described as above. An outline of the steps: as §1
The test system of test [5] is A549-ACTB-RAB5A. Description: phenotypically active (imaging signature differs from DMSO and reproducible) at any of 0.3-9 uM (binary (1 = active, 0 = inactive)); higher = active. An outline of the steps: as §1
The next test has as its system A549-CANX-COX4. The description is as above. In short, it runs like this: as §1
For test [6], the system named is A549-GM130-SQSTM1. Described as above. In short, it runs like this:
as §1

For a further test, the system named is A549-TP53BP1-CLTA. The description is as above. An outline of the steps: as §1
Test [7] concerns A549-TUBA1B-RELA. The test is described as above. An outline of the steps:
as §1

Test [8] concerns HepG2-ACTB-RAB5A. Described as above. An outline of the steps: as §1
In the next test the test system is HepG2-CANX-COX4. The test is described as above. In short, it runs like this:
as §1

The next test relates to HepG2-GM130-SQSTM1. The test is described as above. In short, it runs like this: as §1
Another test concerns HepG2-TP53BP1-CLTA. Described as above. In short, it runs like this: as §1
The next test deals with HepG2-TUBA1B-RELA. The description is as above. In short, it runs like this: as §1
The test system of the next test is WPMY1-ACTB-RAB5A. The test is described as above. In short, it runs like this: as §1
The test system of the next test is WPMY1-CANX-COX4. The description is as above. An outline of the steps: as §1
The subject of test [9] is WPMY1-GM130-SQSTM1. Described as above. In short, it runs like this:
as §1

The next test deals with WPMY1-TP53BP1-CLTA. Described as above. In short, it runs like this:
as §1

In another test the test system is WPMY1-TUBA1B-RELA. The test is described as above. In short, it runs like this:
as §1

The test system of test [10] is A549-GM130-SQSTM1. Kind of test: lowest phenotypically active concentration; higher = less potent. An outline of the steps: as §1

For the compound `O=c1cc(-c2ccccc2)oc2c(O)c(O)ccc12` [7,8-Dihydroxyflavone], the “lowest phenotypically active concentration” value in the test with A549-ACTB-RAB5A [1], in the test on A549-TUBA1B-RELA [2], in the test on HepG2-ACTB-RAB5A [3] and in the test with WPMY1-GM130-SQSTM1 [4] was 9 µM each time. The phenotypically active in the test on A549-ACTB-RAB5A [5] was 1 (active); in the test on A549-CANX-COX4, 1 (active); with A549-GM130-SQSTM1 [6] it was 0 (inactive); with A549-TP53BP1-CLTA, 0 (inactive); in the test with A549-TUBA1B-RELA [7], 1 (active); with HepG2-ACTB-RAB5A [8], 1 (active). In addition, the phenotypically active is 1 (active) with HepG2-CANX-COX4; 1 (active) in the test on HepG2-GM130-SQSTM1; 0 (inactive) in the test on HepG2-TP53BP1-CLTA; 0 (inactive) in the test on HepG2-TUBA1B-RELA; 1 (active) with WPMY1-ACTB-RAB5A; 1 (active) with WPMY1-CANX-COX4. Besides, the phenotypically active in the test with WPMY1-GM130-SQSTM1 [9] is 1 (active); in the test on WPMY1-TP53BP1-CLTA, 0 (inactive); in the test with WPMY1-TUBA1B-RELA, 1 (active).
`O=C(Nc1ccccc1)c1cc([N+](=O)[O-])ccc1Cl`: the “lowest phenotypically active concentration” value with A549-ACTB-RAB5A [1] worked out at 9 µM; with A549-GM130-SQSTM1 [10] it was 9 µM; in the test on A549-TUBA1B-RELA [2], 3 µM; with HepG2-ACTB-RAB5A [3], 9 µM. Moreover, the phenotypically active in the test with A549-ACTB-RAB5A [5] is 1 (active); in the test on A549-CANX-COX4 it was 1 (active); with A549-GM130-SQSTM1 [6] it was 1 (active); with A549-TP53BP1-CLTA, 0 (inactive); in the test on A549-TUBA1B-RELA [7], 1 (active); in the test on HepG2-ACTB-RAB5A [8], 1 (active). Moreover, the phenotypically active was 0 (inactive) in the test on HepG2-CANX-COX4; 0 (inactive) in the test on HepG2-GM130-SQSTM1; 0 (inactive) in the test on HepG2-TP53BP1-CLTA; 0 (inactive) in the test with HepG2-TUBA1B-RELA; 0 (inactive) in the test with WPMY1-ACTB-RAB5A; 1 (active) in the test with WPMY1-CANX-COX4. In addition, the phenotypically active with WPMY1-GM130-SQSTM1 [9], in the test with WPMY1-TP53BP1-CLTA and in the test with WPMY1-TUBA1B-RELA was 0 (inactive) in each case.
Turning to `Nc1ncnc2[nH]nc(Nc3ccc(F)cc3)c12`, the “lowest phenotypically active concentration” value in the test on A549-ACTB-RAB5A [1] worked out at 9 µM; in the test with A549-TUBA1B-RELA [2], 9 µM; with HepG2-ACTB-RAB5A [3] it was 9 µM; in the test on WPMY1-GM130-SQSTM1 [4], 3 µM. Further, the phenotypically active was 1 (active) with A549-ACTB-RAB5A [5]; 1 (active) in the test with A549-CANX-COX4; 0 (inactive) in the test on A549-GM130-SQSTM1 [6]; 0 (inactive) in the test on A549-TP53BP1-CLTA; 1 (active) with A549-TUBA1B-RELA [7]; 1 (active) with HepG2-ACTB-RAB5A [8]. Besides, the phenotypically active in the test with HepG2-CANX-COX4 was 0 (inactive); with HepG2-GM130-SQSTM1, 1 (active); in the test on HepG2-TP53BP1-CLTA, 1 (active); in the test with HepG2-TUBA1B-RELA, 1 (active); in the test with WPMY1-ACTB-RAB5A it was 1 (active); in the test on WPMY1-CANX-COX4, 1 (active). Further, the phenotypically active in the test with WPMY1-GM130-SQSTM1 [9], in the test with WPMY1-TP53BP1-CLTA and with WPMY1-TUBA1B-RELA was 1 (active) each time.
For the compound `CC(C)n1c(/C=C/[C@@H](O)C[C@@H](O)CC(=O)O)c(-c2ccc(F)cc2)c2ccccc21` [fluvastatin], the “lowest phenotypically active concentration” value with A549-ACTB-RAB5A [1] was determined as 1 µM; with A549-GM130-SQSTM1 [10], 9 µM; with HepG2-ACTB-RAB5A [3], 1 µM; with WPMY1-GM130-SQSTM1 [4], 1 µM. Further, the phenotypically active in the test on A549-ACTB-RAB5A [5] was 1 (active); in the test with A549-CANX-COX4, 1 (active); with A549-GM130-SQSTM1 [6] it was 1 (active); with A549-TP53BP1-CLTA, 1 (active); in the test on A549-TUBA1B-RELA [7], 0 (inactive); in the test with HepG2-ACTB-RAB5A [8], 1 (active). The phenotypically active with HepG2-CANX-COX4, in the test with HepG2-GM130-SQSTM1, with HepG2-TP53BP1-CLTA, in the test with HepG2-TUBA1B-RELA, in the test on WPMY1-ACTB-RAB5A and in the test with WPMY1-CANX-COX4 was 1 (active) in each case. For the same compound, the phenotypically active in the test on WPMY1-GM130-SQSTM1 [9], with WPMY1-TP53BP1-CLTA and with WPMY1-TUBA1B-RELA was 1 (active) each time.
Regarding `COc1ccc(-c2cc(=O)c3c(O)cc(O)cc3o2)cc1O` [Diosmetin], the “lowest phenotypically active concentration” value in the test with A549-ACTB-RAB5A [1], in the test with A549-GM130-SQSTM1 [10] and with A549-TUBA1B-RELA [2] was 9 µM in each case. Also, the phenotypically active with A549-ACTB-RAB5A [5] is 1 (active); in the test with A549-CANX-COX4 it was 1 (active); in the test with A549-GM130-SQSTM1 [6] it was 1 (active); in the test with A549-TP53BP1-CLTA, 0 (inactive); with A549-TUBA1B-RELA [7], 1 (active); in the test with HepG2-ACTB-RAB5A [8], 0 (inactive). The phenotypically active in the test with HepG2-CANX-COX4 was 0 (inactive); with HepG2-GM130-SQSTM1, 0 (inactive); with HepG2-TP53BP1-CLTA, 0 (inactive); with HepG2-TUBA1B-RELA it was 1 (active); in the test on WPMY1-ACTB-RAB5A, 0 (inactive); with WPMY1-CANX-COX4, 1 (active). Further, the phenotypically active with WPMY1-GM130-SQSTM1 [9] is 0 (inactive); with WPMY1-TP53BP1-CLTA, 1 (active); in the test on WPMY1-TUBA1B-RELA, 1 (active).
